# Data from PubChem BioAssay (NCATS).
# Values without a mark were called inactive. Inconclusive results are not listed. Entries that show only a call come without a potency. Active and inactive are the calls of the source. Calls follow the shape of the dose curve; as a rule, active = well fitted curve in the direction sought with a large enough effect; inconclusive = small, poorly fitted or top-dose-only effect, or another doubt; inactive = no such curve, though single readings can be large; an effect the other way counts as inactive or inconclusive.
# How the values were obtained:
# Furin (Homo sapiens) = Furin (Homo sapiens) (UniProt P09958); assay: Furin counterscreen qHTS for Zika virus inhibitors (AID 1347149); also: nearly all actives have a fitted effect of over 70% in size; also: potency is read from the fitted curve at half-maximal effect
# Summary of the method: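 Fluorogenic cleavage of BOC-RVRR-AMC (2 microM final, Km ~15 µM) was monitored (ex 340, em 450 nm) at 37C after 15 min RT preincubation of 5 nM furin with compounds in HEPES pH 7.0 buffer with CaCl2 and Triton X-100. Percent inhibition was fitted to a 4-parameter Hill curve.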
# [1] = ZIKV-mCherry secondary qHTS for Zika virus inhibitors (AID 1347158); also: top concentration of the series differs between compounds
# Summary of the method: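 After overnight seeding at 37 °C, Vero cells receive compound and then ZIKV-mCherry (MOI 1). Following 48-72 h infection, cells are fixed, counterstained with Hoechst, and imaged; percent infected cells is derived from an mCherry intensity cut-off of 450 RFU.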
# [2] = Confirmatory screen NINDS Rhodamine qHTS for Zika virus inhibitors (AID 1347161); also: potency is read from the fitted curve at half-maximal effect; nearly all actives have a fitted effect of over 60% in size
# Summary of the method: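 Rhodamine110-peptide cleavage (1.5 µM substrate) by 25 nM linked NS2B-NS3 enzyme at pH 8.0 (Tris, Tween 20), after 15 min RT preincubation with compounds; 15-min fluorescence change normalized to controls and Hill-fitted.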
# [3] = system: Zika virus NS2B-NS3 protease (linked); assay: 384 well plate NINDS AMC confirmatory qHTS for Zika virus inhibitors (AID 1347163); also: nearly all actives have a fitted effect of over 50% in size; also: potency is read from the fitted curve at half-maximal effect
# Summary of the method: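 Linked protease 5/30/60 nM final; cpds up to 1 mM final, ~15 min preinc. Substrate Ac-VKTGKR-AMC 30 microM final. RT, dark, 25 min; FI ex 355/em 460; normalized to no-enzyme/no-inhibitor ctrls.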
# [4] = system: Zika virus NS2B-NS3 protease (linked construct); assay: 384 well plate NINDS Rhodamine confirmatory qHTS for Zika virus inhibitors (AID 1347164);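 also: fluorescence from protease cleavage of Ac-LKRR-rhodamine 110 substrate; potency is read from the fitted curve at half-maximal effect; nearly all actives have a fitted effect of over 65% in size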
# Summary of the method: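 Linked protease at a final 5 nM, 30 nM or 60 nM was preincubated ~15 min with compounds, then given 10 microM Ac-LKRR-Rhodamine 110. Fluorescence (ex 485/em 538 nm) after 25 min in the dark at room temperature.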
# [5] = Tertiary RLuc qRT-PCR qHTS assay for Zika virus inhibitors (AID 1347169); also: top concentration of the series differs between compounds; nearly all actives have a fitted effect of over 55% in size
# Summary of the method: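 Vero cells (1,000 per well) plated overnight at 37 degrees C, treated with compound in DMSO, then infected with recombinant ZIKV-RLuc (Cambodian) at MOI 1-2 for 48-72 hrs. Live-cell Renilla luciferase substrate added; luminescence read after 1-1.5 hrs.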
# [6] = Confirmation and Secondary Assay for Modulators of Hemoglobin Beta Chain Splicing at IVS2 654 locus (AID 910);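 also: per-well total GFP intensity by laser scanning cytometry after 2-day treatment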
# Summary of the method: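 HeLa cells stably carrying EGFP interrupted by mutant beta-globin IVS2-654 intron (CMV-driven) were treated with compound for 2 days at 37C; corrected splicing was scored as total peak GFP intensity per well (488 nm excitation, 500-520 nm emission).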
# [7] = Confirmation and Secondary Assay for Modulators of Hemoglobin Beta Chain Splicing at IVS2 705 locus (AID 930);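 also: HeLa cells stably expressing the EGFP-705 splicing reporter; series mostly up to about 46 µM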
# Summary of the method: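 Restored EGFP fluorescence after 2-day compound exposure reports splicing correction in IVS2-705 EGFP reporter HeLa cells; positive control was 500 nM splice-blocking PNA oligo. Signal measured as well total peak GFP intensity (488 nm excitation).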
# [8] = molecular target: Ubiquitin carboxyl-terminal hydrolase 1 (Homo sapiens) (UniProt O94782); assay: Inhibitors of USP1/UAF1: Pilot qHTS (AID 504865);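 also: rhodamine fluorescence freed from ubiquitin-rhodamine substrate followed over time; top concentration of the series differs between compounds; nearly all actives have a fitted effect of over 35% in size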
# Summary of the method: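 USP1/UAF1 complex (1nM) preincubated with compound 15 min at room temperature, then Ub-Rho substrate (150nM final) added. Fluorescence read kinetically at 480/540 nm, 6 reads every 60 seconds. Buffer: 50mM HEPES pH 7.8, 0.5mM EDTA, 0.1 mg/ml BSA, 1mM TCEP, 0.01% Tween-20.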
# [9] = Confirmatory screen GU Rhodamine qHTS for Zika virus inhibitors qHTS (AID 1347157); also: nearly all actives have a fitted effect of over 70% in size
# Summary of the method: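 Unlinked NS2B/NS3, 25 nM; Rhod110 peptide, 1.5 microM; compounds, up to 114 microM. Reaction run 15 min at RT in 10 mM Tris-HCl pH 8.0, 0.01% Tween 20; kinetic fluorescence change fitted with a 4-parameter Hill model.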
# Chain of Furin (Homo sapiens) (P09958 whole entry, looked up): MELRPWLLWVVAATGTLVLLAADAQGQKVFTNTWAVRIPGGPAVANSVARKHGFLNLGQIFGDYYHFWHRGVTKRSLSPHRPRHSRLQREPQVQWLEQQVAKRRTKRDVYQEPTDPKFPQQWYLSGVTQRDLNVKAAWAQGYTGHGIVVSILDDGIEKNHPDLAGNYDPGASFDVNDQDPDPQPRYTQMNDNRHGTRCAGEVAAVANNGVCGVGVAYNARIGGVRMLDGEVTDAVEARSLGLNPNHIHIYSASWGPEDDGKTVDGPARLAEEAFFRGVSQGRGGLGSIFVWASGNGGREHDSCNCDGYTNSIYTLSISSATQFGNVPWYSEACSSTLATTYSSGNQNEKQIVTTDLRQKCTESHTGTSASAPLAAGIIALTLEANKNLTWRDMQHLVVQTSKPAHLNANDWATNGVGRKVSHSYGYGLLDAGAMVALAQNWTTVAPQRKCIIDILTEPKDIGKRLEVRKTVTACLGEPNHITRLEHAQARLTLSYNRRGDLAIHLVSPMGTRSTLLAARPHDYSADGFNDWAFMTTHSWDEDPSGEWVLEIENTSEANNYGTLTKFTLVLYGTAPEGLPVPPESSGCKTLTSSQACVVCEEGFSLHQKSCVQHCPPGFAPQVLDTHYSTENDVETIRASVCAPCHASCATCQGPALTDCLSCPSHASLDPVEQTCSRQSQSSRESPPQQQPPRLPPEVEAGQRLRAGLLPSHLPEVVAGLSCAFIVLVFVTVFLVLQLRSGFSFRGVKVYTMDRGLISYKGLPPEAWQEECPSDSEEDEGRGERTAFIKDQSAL
# Chain of Ubiquitin carboxyl-terminal hydrolase 1 (Homo sapiens) (O94782 whole entry, looked up): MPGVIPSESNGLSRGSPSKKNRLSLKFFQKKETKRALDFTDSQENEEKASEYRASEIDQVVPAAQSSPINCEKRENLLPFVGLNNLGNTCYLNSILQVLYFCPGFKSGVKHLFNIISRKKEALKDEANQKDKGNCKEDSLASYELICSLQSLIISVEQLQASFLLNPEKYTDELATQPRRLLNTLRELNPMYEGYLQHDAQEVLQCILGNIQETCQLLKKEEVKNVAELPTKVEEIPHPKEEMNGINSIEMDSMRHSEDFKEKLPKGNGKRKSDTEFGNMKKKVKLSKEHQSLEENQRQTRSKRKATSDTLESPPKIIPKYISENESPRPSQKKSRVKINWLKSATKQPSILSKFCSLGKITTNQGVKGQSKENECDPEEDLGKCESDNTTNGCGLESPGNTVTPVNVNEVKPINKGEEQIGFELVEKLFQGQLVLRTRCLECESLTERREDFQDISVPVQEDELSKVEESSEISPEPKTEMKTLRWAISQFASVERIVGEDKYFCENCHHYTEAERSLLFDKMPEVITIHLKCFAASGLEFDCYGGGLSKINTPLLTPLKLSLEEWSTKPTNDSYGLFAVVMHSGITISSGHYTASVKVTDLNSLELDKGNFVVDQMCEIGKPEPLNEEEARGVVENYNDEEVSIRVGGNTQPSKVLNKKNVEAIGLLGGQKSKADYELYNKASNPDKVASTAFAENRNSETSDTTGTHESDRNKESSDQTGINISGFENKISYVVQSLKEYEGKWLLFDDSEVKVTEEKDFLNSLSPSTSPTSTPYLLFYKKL
smiles,measurement,setting,value
CC(C)c1ccc(NC(=O)c2ccc3oc(=O)c(S(=O)(=O)c4ccc(F)cc4)cc3c2)cc1,Potency,Furin (Homo sapiens),inactive
same,Potency,[1],inactive
same,Potency,[2],56.2 µM (active)
same,Potency,[3],inactive
O=C(O)COc1ccc(-c2nccc3c2C(=O)N(Cc2cccc(C(F)(F)F)c2)CC(COc2ccccc2)O3)cc1 (stereo not drawn),Potency,Furin (Homo sapiens),inactive
same,Potency,[1],inactive
same,Potency,[4],39.8 µM (active)
same,Potency,[5],inactive
COc1ccc(/C=C(\C#N)c2nc(-c3cc4c(ccc5ccccc54)oc3=O)cs2)cc1O,Potency,Furin (Homo sapiens),inactive
same,Potency,[1],inactive
NC(Cc1cc(I)c(Oc2ccc(O)c(I)c2)c(I)c1)C(=O)O (stereo not drawn),outcome,[6],inactive
same,outcome,[7],inactive
same,Potency,[8],inactive
same,Potency,Furin (Homo sapiens),inactive
same,Potency,[9],inactive
same,Potency,[5],inactive
COc1ccc(C(=O)Nc2ccc(C(=O)OCc3cc(=O)n4nc(C(C)C)sc4n3)cc2)cc1,Potency,Furin (Homo sapiens),59.1 µM (active)
same,Potency,[1],inactive
same,Potency,[5],inactive
Cc1cccc(C(=O)Nc2ccc(C(=O)OCc3cc(=O)n4nc(C5CC5)sc4n3)cc2)c1,Potency,Furin (Homo sapiens),26.4 µM (active)
same,Potency,[1],inactive
same,Potency,[3],inactive
same,Potency,[5],inactive
O=S(=O)(Nc1ccc(O)c(Sc2nc3ccccc3s2)c1)c1cc(Cl)ccc1Cl,Potency,Furin (Homo sapiens),inactive
same,Potency,[2],22.4 µM (active)
same,Potency,[3],112 µM (active)
same,Potency,[4],44.7 µM (active)
same,Potency,[5],inactive
